# Laboratory results: publication PMC12820563, “FoxP3 forms a head-to-head dimer in vivo and stabilizes its multimerization on adjacent microsatellites”
# The full ranking holds about 16,000 sequences; the median of “rpm ratio (pull-down/input)” is about 0.94, and the highest 2% start at about 1.7. The list comes from a sample in which the highest values are over-represented; it also holds similar and randomly drawn sequences.
# Target: T1, MBP-FoxP1dN (Mus musculus, UniProt P58462 326-579)
# T1 sequence: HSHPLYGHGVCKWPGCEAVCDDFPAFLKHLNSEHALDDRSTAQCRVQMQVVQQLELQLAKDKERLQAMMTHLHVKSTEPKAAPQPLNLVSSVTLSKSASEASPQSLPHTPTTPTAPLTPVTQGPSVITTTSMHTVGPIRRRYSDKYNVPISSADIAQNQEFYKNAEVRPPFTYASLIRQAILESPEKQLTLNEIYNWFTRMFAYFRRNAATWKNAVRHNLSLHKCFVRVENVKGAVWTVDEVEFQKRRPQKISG
# Test: PD-seq (MBP pull-down with sequencing); 20 mM Tris-HCl pH 7.5, 100 mM NaCl, 1.5 mM MgCl2, 0.4 uM protein, 0.1 uM dsDNA library, 30 min, room temperature, amylose pull-down; high values mean tight binding
# Settings: protein: recombinant; tags: His6-MBP; chain copies: 2; dsDNA, one strand shown
# Outline: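 Protein and DNA were mixed at 0.4 µM and 0.1 µM and held for 30 min at room temperature in Tris pH 7.5 buffer with NaCl and MgCl2; the protein was a His6-MBP-tagged, N-terminally truncated mouse FoxP3 or FoxP1 fragment from E. coli, and the DNA a Klenow-filled double-stranded degenerate library. Amylose resin captured the complexes, which were washed three times. Binding is read as reads-per-million enrichment of pull-down versus input after Illumina sequencing, with replicates pooled.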
row,Sequence,binding signal
1,GATGATTGTTCTCCCAGCTGATGAATTGTATTCTTCGAGTAAACAAATTTTCCTAATCTTTCTGTTCAAGCGCCATCTAC,1.26 RPM ratio (pull-down/input)
2,GATGATTGTTCTCCCAGCTGATGAATTCCCCAGGTCGAGTAAACAAATTTTCCTAATCTTTCTGTTCAAGCGCCATCTAC,0.743 RPM ratio (pull-down/input)
3,GATGATTGTTCTCCCAGCTGATGAATTTCGAATCTCGAGTAAACAAATTTTCCTAATCTTTCTGTTCAAGCGCCATCTAC,0.83 RPM ratio (pull-down/input)
4,GATGATTGTTCTCCCAGCTGATGAATTAGATCGGTCGAGTAAACAAATTTTCCTAATCTTTCTGTTCAAGCGCCATCTAC,0.789 RPM ratio (pull-down/input)
5,GATGATTGTTCTCCCAGCTGATGAATTCTTGGTTTCGAGTAAACAAATTTTCCTAATCTTTCTGTTCAAGCGCCATCTAC,0.962 RPM ratio (pull-down/input)
6,GATGATTGTTCTCCCAGCTGATGAATTCTCTCCCTCGAGTAAACAAATTTTCCTAATCTTTCTGTTCAAGCGCCATCTAC,0.835 RPM ratio (pull-down/input)
7,GATGATTGTTCTCCCAGCTGATGAATTTATGTGATCGAGTAAACAAATTTTCCTAATCTTTCTGTTCAAGCGCCATCTAC,1.21 RPM ratio (pull-down/input)
8,GATGATTGTTCTCCCAGCTGATGAATTGATTATGTCGAGTAAACAAATTTTCCTAATCTTTCTGTTCAAGCGCCATCTAC,1.31 RPM ratio (pull-down/input)
9,GATGATTGTTCTCCCAGCTGATGAATTTTGATTATCGAGTAAACAAATTTTCCTAATCTTTCTGTTCAAGCGCCATCTAC,1.79 RPM ratio (pull-down/input)
10,GATGATTGTTCTCCCAGCTGATGAATTATTATCATCGAGTAAACAAATTTTCCTAATCTTTCTGTTCAAGCGCCATCTAC,1.38 RPM ratio (pull-down/input)
11,GATGATTGTTCTCCCAGCTGATGAATTAATTATATCGAGTAAACAAATTTTCCTAATCTTTCTGTTCAAGCGCCATCTAC,1.11 RPM ratio (pull-down/input)
12,GATGATTGTTCTCCCAGCTGATGAATTTGATCACTCGAGTAAACAAATTTTCCTAATCTTTCTGTTCAAGCGCCATCTAC,1.02 RPM ratio (pull-down/input)
13,GATGATTGTTCTCCCAGCTGATGAATTACTAATGTCGAGTAAACAAATTTTCCTAATCTTTCTGTTCAAGCGCCATCTAC,1.28 RPM ratio (pull-down/input)
14,GATGATTGTTCTCCCAGCTGATGAATTATTTCCTTCGAGTAAACAAATTTTCCTAATCTTTCTGTTCAAGCGCCATCTAC,1.04 RPM ratio (pull-down/input)
15,GATGATTGTTCTCCCAGCTGATGAATTTGTCCTTTCGAGTAAACAAATTTTCCTAATCTTTCTGTTCAAGCGCCATCTAC,1.08 RPM ratio (pull-down/input)
16,GATGATTGTTCTCCCAGCTGATGAATTCCGACACTCGAGTAAACAAATTTTCCTAATCTTTCTGTTCAAGCGCCATCTAC,0.88 RPM ratio (pull-down/input)
17,GATGATTGTTCTCCCAGCTGATGAATTGTTGACATCGAGTAAACAAATTTTCCTAATCTTTCTGTTCAAGCGCCATCTAC,2.54 RPM ratio (pull-down/input)
18,GATGATTGTTCTCCCAGCTGATGAATTCTTTGTTTCGAGTAAACAAATTTTCCTAATCTTTCTGTTCAAGCGCCATCTAC,1.23 RPM ratio (pull-down/input)

row,Sequence,binding signal
1,GATGATTGTTCTCCCAGCTGATGAATTTCCTATGTCGAGTAAACAAATTTTCCTAATCTTTCTGTTCAAGCGCCATCTAC,0.811 RPM ratio (pull-down/input)
2,GATGATTGTTCTCCCAGCTGATGAATTCTATTAGTCGAGTAAACAAATTTTCCTAATCTTTCTGTTCAAGCGCCATCTAC,1.14 RPM ratio (pull-down/input)
3,GATGATTGTTCTCCCAGCTGATGAATTAACGAAGTCGAGTAAACAAATTTTCCTAATCTTTCTGTTCAAGCGCCATCTAC,0.89 RPM ratio (pull-down/input)
4,GATGATTGTTCTCCCAGCTGATGAATTCGGGTAGTCGAGTAAACAAATTTTCCTAATCTTTCTGTTCAAGCGCCATCTAC,0.855 RPM ratio (pull-down/input)
5,GATGATTGTTCTCCCAGCTGATGAATTTCGCAGGTCGAGTAAACAAATTTTCCTAATCTTTCTGTTCAAGCGCCATCTAC,0.789 RPM ratio (pull-down/input)
6,GATGATTGTTCTCCCAGCTGATGAATTTGCTGGGTCGAGTAAACAAATTTTCCTAATCTTTCTGTTCAAGCGCCATCTAC,0.859 RPM ratio (pull-down/input)
7,GATGATTGTTCTCCCAGCTGATGAATTCGACCGATCGAGTAAACAAATTTTCCTAATCTTTCTGTTCAAGCGCCATCTAC,0.823 RPM ratio (pull-down/input)
8,GATGATTGTTCTCCCAGCTGATGAATTTGTAAGATCGAGTAAACAAATTTTCCTAATCTTTCTGTTCAAGCGCCATCTAC,1.09 RPM ratio (pull-down/input)
9,GATGATTGTTCTCCCAGCTGATGAATTATTTGCATCGAGTAAACAAATTTTCCTAATCTTTCTGTTCAAGCGCCATCTAC,1.89 RPM ratio (pull-down/input)
10,GATGATTGTTCTCCCAGCTGATGAATTTTTGCACTCGAGTAAACAAATTTTCCTAATCTTTCTGTTCAAGCGCCATCTAC,0.891 RPM ratio (pull-down/input)
11,GATGATTGTTCTCCCAGCTGATGAATTAGTAGTGTCGAGTAAACAAATTTTCCTAATCTTTCTGTTCAAGCGCCATCTAC,1 RPM ratio (pull-down/input)
12,GATGATTGTTCTCCCAGCTGATGAATTTGTGTCGTCGAGTAAACAAATTTTCCTAATCTTTCTGTTCAAGCGCCATCTAC,1.23 RPM ratio (pull-down/input)
13,GATGATTGTTCTCCCAGCTGATGAATTCCACCACTCGAGTAAACAAATTTTCCTAATCTTTCTGTTCAAGCGCCATCTAC,0.844 RPM ratio (pull-down/input)
14,GATGATTGTTCTCCCAGCTGATGAATTGTTTGGTTCGAGTAAACAAATTTTCCTAATCTTTCTGTTCAAGCGCCATCTAC,1.81 RPM ratio (pull-down/input)
15,GATGATTGTTCTCCCAGCTGATGAATTTCTGTTATCGAGTAAACAAATTTTCCTAATCTTTCTGTTCAAGCGCCATCTAC,1.69 RPM ratio (pull-down/input)
16,GATGATTGTTCTCCCAGCTGATGAATTGCTCTTATCGAGTAAACAAATTTTCCTAATCTTTCTGTTCAAGCGCCATCTAC,1.17 RPM ratio (pull-down/input)
17,GATGATTGTTCTCCCAGCTGATGAATTCCTGATGTCGAGTAAACAAATTTTCCTAATCTTTCTGTTCAAGCGCCATCTAC,1.08 RPM ratio (pull-down/input)
18,GATGATTGTTCTCCCAGCTGATGAATTACAAACATCGAGTAAACAAATTTTCCTAATCTTTCTGTTCAAGCGCCATCTAC,2.67 RPM ratio (pull-down/input)
